In ChEMBL document CHEMBL4513216, “Probing the Open Global Health Chemical Diversity Library for Multistage-Active Starting Points for Next-Generation Antimalarials” (ACS Infect Dis, 2020) one finds INHIBITION data, which are given here for 108 compounds.

Out of some 69,000 compounds screened, about 8,600 (12%) showed an effect of 50% or more. This is one part of a sample in which strong results are shown more often than they occur.

This experiment concerns Plasmodium berghei. In words: Screen against P. berghei liver stage (PbLuc), transformed with Luciferase, at 10uM. The class given is functional, HepG2. As to conditions: tested at 10 uM.
As to `Cc1nnc(NC(=O)CN2CCc3c(nc(C(C)C)n3C)C2)s1`, the INHIBITION was found to be 17.3%.

Regarding `CN1CC[C@H](N(Cc2ccccc2)Cc2ccccc2)C[C@H](O)C1`, the INHIBITION stood at 32.1%. Consider `O=C(C1CC1)N1C[C@H]2CCCN(S(=O)(=O)c3ccc(Cl)s3)[C@H]2C1`, for which the INHIBITION was 31.3%. For `CC(=O)NCc1nnn2c1CN(c1ncccn1)CCC2` the value was 54.8%; for `CCS(=O)(=O)CCN(C)Cc1cc(C)ccc1OC`, 21.1%; for `Cc1ccc(C2CN(CCCC#N)CCO2)c(C)c1` (stereo not drawn), -3.47%. In the case of `CCC(=O)N1CCN(C(=O)Nc2cccc(C#N)c2)[C@H]2CS(=O)(=O)C[C@H]21`, the INHIBITION came out at -2.09%. For `CCOC(=O)c1sc2ccsc2c1CN` the value was 0.938%; for `COc1ccccc1-n1nc(-c2ccco2)n(CC(=O)NC2CC2)c1=O`, 27.6%; for `c1ccc(OC[C@H]2CCC[C@]23CN(Cc2nccs2)CCO3)nc1`, 38.7%. For `Cc1noc(-c2cccnc2N2CCN(c3cnn(C)c3)CC2)n1` the value was -26.8%; for `Cn1[nH]c(C2CCC2)c(-c2ccc3c(c2)OCO3)c1=N`, 64.7%. For `CC(=O)N1CCC(NC(=O)c2cc(S(N)(=O)=O)ccc2C)CC1` the value was -21.3%; for `CCn1cc(CNCCNc2ncc(Cl)cc2Cl)cn1`, 15.7%; for `Cc1nc(CN(C)C2CCN(CCn3cc(C#N)cn3)C2)no1` (stereo not drawn), 53.9%. Turning to `CCC1CN(CC(=O)NCCC#N)CCO1` (stereo not drawn), the INHIBITION worked out at 52.6%. For `Cc1ccnc(N2CCCC(c3nncn3C3CC3)C2)n1` (stereo not drawn) the value was 46.6%. In the case of `CCN1CC(COC(=O)c2cc(Br)ccc2F)CC1=O` (stereo not drawn), the INHIBITION is reported as 8.4%. For `Cc1ccc(-c2nc(CN3CCN(CC(=O)N(C)C)CC3)cs2)o1` the value was 15.3%; for `CC1CN(C(=O)NCc2cccc(C#N)c2)CCN1CC(F)(F)F` (stereo not drawn), 19%; for `Cc1c(C2CCCN(C(=O)C3CC3)C2)n2c(nc1=O)CCC2` (stereo not drawn), 28.4%. As for `CS(=O)(=O)CCOCCNc1ccc(Br)cn1`, the INHIBITION was -3.08%. As to `Cc1nc(CN2CCN(C(=O)NC(C)c3cccnc3)CC2)cs1` (stereo not drawn), the INHIBITION was found to be 41.5%. For `COc1cccc(S(=O)(=O)N2C[C@H](OC)[C@]3(CCCO3)C2)c1` the value was 28.5%; for `COc1ccccc1OCCN1CCC(N2CCNC2=O)CC1`, 36.4%; for `Cc1nc2cc(C(=O)N3CCn4c(nnc4C4CC4)C3)ccc2s1`, 10.9%.

`O=C(NCCNC(=O)c1scnc1Cl)c1ccoc1`: the INHIBITION is reported as -23.8%. For `CC(=O)N1CCC[C@@H](NCc2cccc(F)c2)[C@@H]1c1ccc(C)s1` the value was -32.2%. As for `O=C(NCCCC(=O)N1CCN(CC2CC2)c2ccccc21)C1CC1`, the INHIBITION came out at 22.8%.

Turning to `Cc1nc(CN2CCCC2c2ccsc2)nc2ccccc12` (stereo not drawn), the INHIBITION worked out at 53.8%. On to `Cc1ccc(C(C(=O)NC(C)(C)CN2CCCC2)N(C)C)cc1` (stereo not drawn), for which the INHIBITION was 35.7%. The same measure for `Cc1ccc(OC2(C(=O)NC(C)Cc3ccncc3)CCNCC2)cc1` (stereo not drawn): 26.7%; for `CCC1c2ccccc2CCN1CCCS(C)(=O)=O` (stereo not drawn): 50.6%.

Take `Cc1nccc(C2CCCCN2Cc2ccc(F)cc2)n1` (stereo not drawn): the INHIBITION is 41.2%. For `CC(=O)NCC(=O)N1CC[C@H](OCC2CC2)[C@@H]1Cc1cccnc1` the value was 4.92%; for `CC(C)c1nnc2ccc(N3CCC(C(=O)Nc4nccs4)CC3)nn12`, 79.8%. As for `CN(C)CCN1CCOCC2(CCCN(C(=O)c3cccc(O)c3)C2)C1` (stereo not drawn), the INHIBITION turned out to be 4.61%. The same measure for `O=C(CCC1CCCO1)NCCN1CCCCC1` (stereo not drawn): 52.2%. For `c1ccc2c(c1)N(CC1CCOC1)CC21CCN(c2cnccn2)CC1` (stereo not drawn) the value was 84.7%; for `CN(Cc1nnc2n1CCC2)S(=O)(=O)c1cc(Br)ccc1Br`, 30.9%. For the compound `Cc1ccc(NC2CCN(C(=O)c3ccc4c(c3)CCC4)CC2)nn1`, the INHIBITION is recorded as 18.2%. For the compound `Cc1cccc(C)c1-n1nnnc1C1(NCc2ccco2)CCCC1`, the INHIBITION is 45.4%. The same measure for `CCN1CCOCC2(CCCN(C(=O)c3cccc(O)c3)C2)C1` (stereo not drawn): 26%; for `O=C(c1ccccn1)N1CCC2(CCCN(c3nncs3)C2)C1` (stereo not drawn): 28.5%. Regarding `CC1CCN(CCCNC(=O)NC(C)c2nncn2C)CC1` (stereo not drawn), the INHIBITION is reported as 52.3%.

On to `CC(O)(CN1CCN(CCO)CC1)c1cccc(C(F)(F)F)c1` (stereo not drawn), for which the INHIBITION is listed as -14%.

In the case of `CCN(Cc1ccccc1)c1ncnc2c(C)nn(CC)c12`, the INHIBITION turned out to be -1.57%.

With `Cn1cnnc1C1CCN(C(=O)CCOc2ccc(Cl)cc2)CC1`, the INHIBITION is 11.9%. For the compound `Cc1nccn1CCN1C(=O)CC2(CCCC2)CC1=O`, the INHIBITION is recorded as 56%. For `CNS(=O)(=O)c1cc(C(=O)NC2COc3ccccc32)cc(C)c1C` (stereo not drawn) the value was 18.4%. The same measure for `Cc1cc(C(=O)N2C[C@@H](C(=O)O)[C@H](C(C)C)C2)cs1`: 46.1%; for `NC(=O)c1cc(CC2CCCN(Cc3cnccn3)CC2)ncn1` (stereo not drawn): -0.232%; for `CC(C)c1nc(CN(C)C2CCN(CCn3cc(C#N)cn3)C2)no1` (stereo not drawn): 29.2%.

On to `CCc1ccsc1C(=O)NCCn1nc2ccccn2c1=O`, for which the INHIBITION was determined as 14.4%.

Turning to `COc1ccccc1Nc1nc2c(s1)C(=O)CN(C(=O)CC(C)C)C2`, the INHIBITION is given as 59%. The same measure for `CN(C)C1COC2(CCN(S(=O)(=O)c3ccc(F)cc3)CC2)C1` (stereo not drawn): 57.5%; for `CN(C)[C@@H]1CN(C(=O)Cc2cccs2)[C@@H]2CCCO[C@H]12`: 24.6%.

Consider `Cc1ncccc1NC(=O)[C@H]1C[C@@H]2CCN(Cc3ccsc3)C[C@H]2O1`, for which the INHIBITION was found to be 75.4%.

As to `CC(C(=O)NCc1ccc(N2CCN(C)CC2)nc1)n1cccn1` (stereo not drawn), the INHIBITION is recorded as 2.243%. For `CN(Cc1ccc(F)cc1)C(=O)CN1CCCCC1Cn1cncn1` (stereo not drawn) the value was 48.4%; for `Cc1ccc2[nH]c(CN3CC[C@@H](N4CCN(C)CC4)[C@H](O)C3)c(C)c2c1`, 34%; for `CCC[C@@H]1CN(c2ncnc3sccc23)C[C@H]1NS(C)(=O)=O`, 27.2%. In the case of `O=C1CC(c2cccnc2)c2c(c(C(=O)O)cn2-c2ccccc2F)N1` (stereo not drawn), the INHIBITION is 19.4%. `CC(C)CN1CCNC(=O)C12CCN(C(=O)c1ccccn1)CC2`: the INHIBITION is 50.7%. For `Cc1cc(CN2CCC(O)(Cn3ccc4ncccc43)CC2)c(C)s1` the value was 23.2%; for `CCOCCCNS(=O)(=O)c1ccc2c(c1)NC(=O)C(C)O2` (stereo not drawn), 2.55%. The same measure for `CCN1C[C@H]2N(c3ncccn3)CCC[C@@]2(C(=O)NCC2CC2)C1`: 19.5%; for `COCCO[C@H]1CCN(Cc2cccs2)[C@H]1Cc1cccnc1`: 32.7%. The same measure for `CN1C(=O)C2(CCN(CC3CCC3)C2)c2ccccc21` (stereo not drawn): 88.2%; for `CC(C)(C)CC(=O)NCC(=O)Nc1ccn(Cc2ccccc2)n1`: 21.6%; for `Cc1ccc(CNC(=O)N2CCCC(NS(C)(=O)=O)C2)cc1` (stereo not drawn): 9.64%.

Consider `O=C(NCc1ccnc(OCC2CC2)c1)C1Cc2ccccc2O1` (stereo not drawn), for which the INHIBITION is -39.6%. The same measure for `COc1ccc(N2CCC(N3C[C@H](NC(C)=O)[C@@H](C(C)C)C3)CC2)cc1`: 33%; for `O=C1CC2(CCN(Cc3ccsc3)C2)CN1c1ccc2c(c1)OCO2` (stereo not drawn): 55.5%. The same measure for `CN(C)c1nccc(N2CCO[C@H]3CN(CC4CCOCC4)C[C@H]32)n1`: 36.8%; for `O=C(c1ccccn1)N1CCc2ncc(Cn3cccn3)n2CC1`: -14.2%; for `Cc1nc(C(=O)N(C)C)nn1-c1ccccc1C(C)C`: 30.8%.

`O=C(c1cccc(O)c1)N1CCC2(CCN2c2ncccn2)C1` (stereo not drawn): the INHIBITION is listed as 27.7%.

For `OCc1ccc(CN2CCC(n3cc(-c4ccc(F)cc4)nn3)CC2)o1`, the INHIBITION is -0.529%. The same measure for `Cc1ccc(N2CCCC(NCc3ccc(Cl)o3)C2)nn1` (stereo not drawn): -12.1%; for `CC(CCN1CCCC1=O)NCc1cnc(C2CCC2)s1` (stereo not drawn): 54.4%; for `Cn1nc2c(cc1=O)CN(Cc1nc(-c3ccsc3)no1)CC2`: -7.31%. In the case of `COCCNc1nnc(S(=O)(=O)CCC(C)(C)C#N)s1`, the INHIBITION is recorded as 52.1%. For `CN1CCO[C@@H]2CN(C(=O)c3ccc4[nH]ccc4c3)CC[C@@H]2C1`, the INHIBITION is recorded as 43%. Regarding `CN1CC(C(=O)NCc2ccc(Br)cc2F)CC1=O` (stereo not drawn), the INHIBITION amounted to -18.5%. Consider `Nc1nc(O)cc(N2CCC(c3cc(Cc4ccccc4)n[nH]3)CC2)n1`, for which the INHIBITION is 47%. For `COC[C@@H]1CCC[C@]12CN(Cc1cccc(C)n1)CCO2` the value was -11.8%; for `Cc1cccc(N2CCC(N3CCC4(CCCNC4=O)C3)CC2)c1C` (stereo not drawn), 32.7%; for `CC(C)CN1CCc2[nH]cnc2C12CCN(C(=O)c1cncn1C)CC2`, 33.4%. For `FC(F)(F)C1CCc2nnc(CNCc3ccsc3)n2C1` (stereo not drawn), the INHIBITION is 37%.

Consider `CC(C)C(C(=O)N1CCN(Cc2cscn2)CC1)n1cncn1` (stereo not drawn), for which the INHIBITION is reported as -7.71%. Turning to `Cc1nc(CN(C)C2CCN(Cc3ccc4c(c3)CCC4)C2)no1` (stereo not drawn), the INHIBITION came to 31.3%. For `N#CCCn1nc(C(F)(F)F)c2c1CCC2`, the INHIBITION is 57.5%.

`CCN1C[C@H]2[C@@H](C1)N(S(=O)(=O)c1ccccc1F)CC[C@H]2OC`: the INHIBITION is 32.2%. The same measure for `CCCn1nccc1-c1cc(C2CCN(S(C)(=O)=O)CC2)ccn1`: 55.6%; for `NC(=O)Cn1c(CO)cnc1SCc1ccccc1Cl`: -4.01%; for `Clc1ccccc1C1CN(CCc2ccncc2)CCO1` (stereo not drawn): 29.1%. The same measure for `O=C(NCCO)c1sc2ncccc2c1C1CNCCO1` (stereo not drawn): 9.98%; for `Cc1ccc(-c2cc(C(F)(F)F)nc(N3CCOCC3)n2)s1`: 29.8%. For `CC(C)N(CCO)C(=O)C1CCC(=O)N(CCc2ccc(Cl)cc2)C1` (stereo not drawn) the value was 26.6%; for `CCN1CC2(CCC1=O)CCN(Cc1nncn1C)CC2`, 17%.

Consider `CNC(=O)[C@@]12CCO[C@@H]1CCN(S(=O)(=O)c1ccccc1C)C2`, for which the INHIBITION is listed as 6.6%.

In the case of `Cc1ncccc1CNc1ccc(OCCO)nc1`, the INHIBITION is -89.9%. For `c1csc(C2(NCc3csc(C4CC4)n3)CCCC2)n1` the value was -9.44%; for `O=C(c1cnccn1)N1CCN(CC2CC2)c2ncccc2C1`, -21.1%. The same measure for `CCN1C[C@@H]2CN(c3cc(OC)ncn3)CCC[C@]2(C(=O)O)C1`: 47.5%; for `CCS(=O)(=O)NCc1nc(C)cc(N2CCOCC2)n1`: 65.2%; for `COc1ccc(CC(=O)N2CCCC(Cn3cc(CN)nn3)C2)cc1` (stereo not drawn): 12.7%.
